Test [1] in a line: antimalarial activity against Dd2 strain (AID 2302;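 active = growth inhibition above 50% at the single 2 µM test dose, taken to imply half-maximal potency below 2 µM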;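 note: 0% = DMSO untreated growth and 100% = chloroquine plus artemisinin killed control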). The note with it: P. falciparum Dd2 in RBCs, LDH growth readout, 72 h; at 2 µM; active compounds read high.
Test [2] is described as follows: HepG2 cytotoxicity, primary screen, cytotoxicity control for P. falciparum antimalarial project, cell-based, ATP luminescence (AID 2303;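 active = inhibition above 50%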;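 note: 0% = DMSO wells and 100% = digitonin-killed cells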). The note with it: HepG2 viability, 24-48 h, at 10 µM, active compounds read high.
The target in test [3] is L-lactate dehydrogenase (Plasmodium falciparum (isolate CDC / Honduras)) (UniProt Q27743). The test can be described thus: PfLDH activity inhibition – cell lysate, 3D7 strain, counter-screen for P. falciparum growth inhibition project (AID 2304).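 Note: 0% = vehicle and 100% = reference inhibitor.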 Particulars: P. falciparum 3D7 crude extract, LDH APAD/NBT absorbance; at 2 µM; active compounds read high.
Sequence of L-lactate dehydrogenase (Plasmodium falciparum (isolate CDC / Honduras)) (Q27743 whole entry, looked up): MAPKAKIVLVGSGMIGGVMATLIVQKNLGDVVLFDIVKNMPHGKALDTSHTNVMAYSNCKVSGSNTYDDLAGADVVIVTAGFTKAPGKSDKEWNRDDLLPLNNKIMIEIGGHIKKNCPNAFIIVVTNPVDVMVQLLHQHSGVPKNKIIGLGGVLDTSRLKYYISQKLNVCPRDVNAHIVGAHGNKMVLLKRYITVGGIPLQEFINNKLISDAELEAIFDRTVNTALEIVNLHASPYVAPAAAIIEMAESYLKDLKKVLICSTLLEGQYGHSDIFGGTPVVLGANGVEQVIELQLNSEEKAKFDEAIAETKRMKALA
The nature of test [4]: inhibition of 3D7 malaria parasite growth – strain 3D7 (AID 2306).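 Note: 0% = DMSO wells and 100% = chloroquine plus artemisinin control wells.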 Particulars: P. falciparum 3D7 erythrocytic growth, LDH absorbance, 72 h; at 2 µM; active compounds read high.
Test [5] deals with Calcium-dependent protein kinase 1 (Plasmodium falciparum (isolate 3D7)) (UniProt P62344). In words: PfCDPK1 kinase inhibitors, biochemical, TCAMS library (AID 1159585; cut-off not given, nearly all actives have IC50 up to about 0.98 µM;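 note: inhibitors leave more ATP so luminescence rises with inhibition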). Particulars: recombinant PfCDPK1, Kinase-Glo ATP depletion luminescence. On the technique in general: In Kinase-Glo more light means more ATP remaining.
Sequence of Calcium-dependent protein kinase 1 (Plasmodium falciparum (isolate 3D7)) (P62344 whole entry, looked up): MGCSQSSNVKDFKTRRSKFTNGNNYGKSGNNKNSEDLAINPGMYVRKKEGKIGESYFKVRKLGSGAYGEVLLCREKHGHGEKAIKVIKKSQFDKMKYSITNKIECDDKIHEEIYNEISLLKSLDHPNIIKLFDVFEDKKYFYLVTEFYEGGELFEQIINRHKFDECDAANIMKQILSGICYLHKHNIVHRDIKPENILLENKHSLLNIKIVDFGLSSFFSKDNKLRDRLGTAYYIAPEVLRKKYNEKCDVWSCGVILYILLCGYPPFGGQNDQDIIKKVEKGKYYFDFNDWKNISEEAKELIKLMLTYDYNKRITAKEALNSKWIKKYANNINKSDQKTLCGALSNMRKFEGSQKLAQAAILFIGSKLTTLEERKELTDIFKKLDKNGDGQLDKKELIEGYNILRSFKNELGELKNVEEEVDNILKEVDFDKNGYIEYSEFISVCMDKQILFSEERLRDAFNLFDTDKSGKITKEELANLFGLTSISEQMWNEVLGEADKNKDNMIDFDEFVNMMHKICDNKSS
Test [6] addresses Plasmodium falciparum protein kinase 6 (PK6, PF3D7_1337100) (UniProt Q8IDW1). In words: PfPK6 kinase inhibitors, biochemical, TCAMS library (AID 1159586). Particulars: recombinant PfPK6, Kinase-Glo ATP depletion luminescence.
Test [7] deals with Protein kinase 7 (PK7), Plasmodium falciparum 3D7 (PF3D7_0213400) (UniProt Q7YTF7). In words: inhibition of Plasmodium PK7 catalytic activity – biochemical, TCAMS antimalarial set, Kinase-Glo luminescence (AID 1159587). Particulars: recombinant PfPK7, Kinase-Glo ATP depletion luminescence.
Sequence of Protein kinase 7 (PK7), Plasmodium falciparum 3D7 (PF3D7_0213400) (Q7YTF7 1-343): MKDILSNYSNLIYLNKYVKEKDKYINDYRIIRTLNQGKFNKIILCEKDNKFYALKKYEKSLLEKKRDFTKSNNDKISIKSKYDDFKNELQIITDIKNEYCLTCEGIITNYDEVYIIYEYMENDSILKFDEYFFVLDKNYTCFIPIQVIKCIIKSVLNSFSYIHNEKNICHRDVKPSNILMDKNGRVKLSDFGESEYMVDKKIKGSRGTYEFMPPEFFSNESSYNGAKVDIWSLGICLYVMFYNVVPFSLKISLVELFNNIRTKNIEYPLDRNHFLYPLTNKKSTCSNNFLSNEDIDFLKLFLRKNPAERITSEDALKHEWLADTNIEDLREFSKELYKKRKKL
Test [8] concerns the target Calcium-dependent protein kinase 4 (Plasmodium falciparum (isolate 3D7)) (UniProt Q8IBS5). In words: PfCDPK4 kinase inhibitors, biochemical, TCAMS library (AID 1159588; cut-off not given, nearly all actives have IC50 up to about 0.91 µM). The note with it: recombinant PfCDPK4, Kinase-Glo ATP depletion luminescence.

Unmarked numbers belong to inactive results. For some of these results: Entries with a potency or affinity are not part of this list. Active and inactive are the calls of the source. Unless noted, the rule behind the calls is not given here.

Sequence of Plasmodium falciparum protein kinase 6 (PK6, PF3D7_1337100) (Q8IDW1 1-305): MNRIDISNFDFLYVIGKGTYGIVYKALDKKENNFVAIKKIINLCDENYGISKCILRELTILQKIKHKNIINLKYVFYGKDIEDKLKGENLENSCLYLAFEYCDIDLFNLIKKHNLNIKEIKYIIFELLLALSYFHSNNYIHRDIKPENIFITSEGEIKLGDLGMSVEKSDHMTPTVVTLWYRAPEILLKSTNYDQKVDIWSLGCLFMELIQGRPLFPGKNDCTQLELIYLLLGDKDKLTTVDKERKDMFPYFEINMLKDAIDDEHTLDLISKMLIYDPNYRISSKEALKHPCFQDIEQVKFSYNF
Sequence of Calcium-dependent protein kinase 4 (Plasmodium falciparum (isolate 3D7)) (Q8IBS5 whole entry, looked up): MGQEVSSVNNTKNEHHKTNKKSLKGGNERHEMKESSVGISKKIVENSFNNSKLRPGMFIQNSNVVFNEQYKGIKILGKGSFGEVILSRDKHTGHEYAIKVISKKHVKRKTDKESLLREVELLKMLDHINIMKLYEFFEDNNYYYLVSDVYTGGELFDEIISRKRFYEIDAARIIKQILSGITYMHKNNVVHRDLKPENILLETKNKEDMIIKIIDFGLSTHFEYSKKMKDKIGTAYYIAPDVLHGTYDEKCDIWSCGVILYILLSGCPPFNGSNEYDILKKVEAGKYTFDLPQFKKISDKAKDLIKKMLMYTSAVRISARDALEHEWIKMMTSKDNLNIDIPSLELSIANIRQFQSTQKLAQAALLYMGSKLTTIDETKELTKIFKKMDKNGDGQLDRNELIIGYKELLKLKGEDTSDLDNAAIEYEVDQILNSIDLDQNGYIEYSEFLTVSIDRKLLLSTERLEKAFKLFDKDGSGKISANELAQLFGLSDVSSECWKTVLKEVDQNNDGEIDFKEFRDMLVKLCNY

Usually inhibition stands for the change of the read-out against control, counted positive when it falls. Consider `N#Cc1ccc2[nH]cc(CN3CCC4(CC3)CN(CCNCc3ccccc3)C(=O)CO4)c2c1`, for which the growth inhibition in test [1] is -2%; in test [4] it was 98% (active). Besides, the inhibition in test [2] was -3%; in test [3] it was 1%. For the same compound, the outcome in test [5], in test [6], in test [7] and in test [8] was inactive.
As for `Cc1[nH]c(C)c(-c2ccc(-c3ccc(Cl)cc3)nc2)c(=O)c1Cl`, the growth inhibition in test [1] is 96% (active); in test [4], 95% (active). Besides, the inhibition in test [2] was 8%; in test [3], 3%. For the same compound, the outcome in test [5], in test [6], in test [7] and in test [8] was inactive.
For `Cc1cc(-c2cccc(CNCc3ccccc3)c2)ccc1S(=O)(=O)NCCN1CCCC1`, the growth inhibition is 58% (active) in test [1] and 98% (active) in test [4]. In addition, the inhibition in test [2] was 40%; in test [3] it was 1%. Also, the outcome in test [5], in test [6], in test [7] and in test [8] was inactive.
Turning to `C#C[C@H]1O[C@@H](n2cnc3c(Nc4cc(Br)cc(C(F)(F)F)c4)ncnc32)[C@H](O)[C@@H]1O`, the growth inhibition was 56% (active) in test [1] and 94% (active) in test [4]. For the same compound, the inhibition in test [2] was 21%; in test [3] it was 4%. The outcome in test [5], in test [6], in test [7] and in test [8] was inactive.
For the compound `COc1cccc(CNC[C@@H](O)[C@H](Cc2ccccc2)NC(=O)c2cc3c4c(c2)c(C(C)C)cn4CCS(=O)(=O)N3C)c1`, the growth inhibition in test [1] and in test [4] was 98% (active) in each case. The inhibition is 21% in test [2] and -6% in test [3]. The outcome in test [5], in test [6], in test [7] and in test [8] was inactive.
As for `COc1ccc(C2CCN(CCCCNC(=O)c3ccc(NC(=O)c4ccc(Cl)cc4)cc3)CC2)c(C)c1`, the growth inhibition was 35% in test [1] and 98% (active) in test [4]. For the same compound, the inhibition was 22% in test [2] and 2% in test [3]. Also, the result in test [5], in test [6], in test [7] and in test [8] was inactive.
With `COc1ccc(C(C(=O)NC2CCN(C[C@H](O)c3ccnc4ccc(OC)cc34)CC2)N2CCc3ccccc3C2)cc1` (stereo not given in full), the results for the growth inhibition in test [1] and in test [4] were 30% and 96% (active), respectively. Also, the inhibition in test [2] was 19%; in test [3], -3%. The result in test [5], in test [6], in test [7] and in test [8] was inactive.
Turning to `Oc1cccc(Nc2ccnc3cc(-c4cc5ccccc5o4)ccc23)c1`, the growth inhibition is 71% (active) in test [1] and 102% (active) in test [4]. In addition, the inhibition was 9% in test [2] and -1% in test [3]. For the same compound, the result in test [5], in test [6], in test [7] and in test [8] was inactive.
Turning to `CCCN=CNc1cc(-c2csc(N=C(N)N)n2)cc([N+](=O)[O-])c1`, the figures for the growth inhibition in test [1] and in test [4] were 1% and 91% (active), respectively. Further, the figures for the inhibition in test [2] and in test [3] were 12% and -3%, respectively. The outcome in test [5], in test [6], in test [7] and in test [8] was inactive.
As for `COc1ccc(-c2cccc(NC(=O)c3ccc(C#N)cc3)c2)cc1CN(C)CCN(C)C`, the growth inhibition was 18% in test [1] and 90% (active) in test [4]. Moreover, the inhibition was 14% in test [2] and 3% in test [3]. In addition, the outcome in test [5], in test [6], in test [7] and in test [8] was inactive.
For `O=C(/C=C/c1ccc(Cl)c(Cl)c1)NCCCCCN1CCCC(CCCNC(=O)Nc2ccc(C(F)(F)F)cc2)C1` (stereo not given), the growth inhibition was 48% in test [1] and 101% (active) in test [4]. The inhibition in test [2] is 58% (active); in test [3], -4%. For the same compound, the outcome in test [5], in test [6], in test [7] and in test [8] was inactive.
Regarding `CCCCCCNC(=O)C1Cc2c([nH]c3cc(Cl)ccc23)C2(CCN(Cc3ccccc3)CC2)N1` (stereo not given), the growth inhibition was 56% (active) in test [1] and 90% (active) in test [4]. The inhibition is 21% in test [2] and 2% in test [3]. The outcome in test [5], in test [6], in test [7] and in test [8] was inactive.
As for `Cc1cc(NCCC(=O)NCCOc2ccccc2)nc(NCc2ccccc2C)n1`, the results for the growth inhibition in test [1] and in test [4] were 29% and 92% (active), respectively. Besides, the values for the inhibition in test [2] and in test [3] were 17% and 0%, respectively. Besides, the result in test [5], in test [6], in test [7] and in test [8] was inactive.
For the compound `CCN1CCN(CCCNc2c3ccccc3nc3ccccc23)CC1`, the growth inhibition is 3% in test [1] and 100% (active) in test [4]. Also, the inhibition is 44% in test [2] and -1% in test [3]. Further, the outcome in test [5], in test [6], in test [7] and in test [8] was inactive.
For the compound `Oc1ccc(CCNc2nc(NCc3ccccc3-c3ccc(F)cc3)nc(N3CCNCC3)n2)cc1`, the growth inhibition in test [1] is 24%; in test [4], 92% (active). For the same compound, the inhibition is 15% in test [2] and 0% in test [3]. Moreover, the result in test [5], in test [6], in test [7] and in test [8] was inactive.
For `CCC(N)(C#Cc1ccc(-c2c(C)[nH]c(C)c(Br)c2=O)cc1)CC`, the growth inhibition in test [1] was 96% (active); in test [4] it was 97% (active). Moreover, the inhibition was 0% in test [2] and -1% in test [3]. The outcome in test [5], in test [6], in test [7] and in test [8] was inactive.
For `CC1(C)CCCN(Cc2c(O)ccc3c(=O)c(-c4nc5ccccc5s4)c(N)oc23)C1`, the growth inhibition in test [1] was 100% (active); in test [4], 101% (active). In addition, the inhibition in test [2] is 20%; in test [3], -1%. The result in test [5], in test [6], in test [7] and in test [8] was inactive.
As for `CC(C)N1CCC(Oc2ccc(CN3CCN(C(c4ccccc4)c4ccc(Cl)cc4)CC3)cc2)CC1` (stereo not given), the results for the growth inhibition in test [1] and in test [4] were 46% and 97% (active), respectively. Also, the results for the inhibition in test [2] and in test [3] were 44% and 4%, respectively. For the same compound, the result in test [5], in test [6], in test [7] and in test [8] was inactive.
For `c1cc(OCCN2CCCC2)ccc1CNC1CCN(CC2CCCCC2)CC1`, the growth inhibition in test [1] is 54% (active); in test [4] it was 101% (active). Also, the figures for the inhibition in test [2] and in test [3] were 15% and 5%, respectively. The result in test [5], in test [6], in test [7] and in test [8] was inactive.
On to `COc1ccc(Cn2c(=O)[nH]c3cc(C(=O)NC4CCN(Cc5ccccc5)CC4)ccc3c2=O)cc1`, for which the growth inhibition was 45% in test [1] and 97% (active) in test [4]. For the same compound, the inhibition in test [2] was 10%; in test [3], -7%. Further, the outcome in test [5], in test [6], in test [7] and in test [8] was inactive.

The values are drawn from PubChem BioAssay.
